The campaign covered roughly 420,000 compounds. About 50,000 (12%) were called active. Not shown: some 26% with an inconclusive outcome. Many of the other results were omitted from the sample, so actives are more common in it than they were. Unmarked numbers belong to inactive results. Calls follow the shape of the dose curve; as a rule, active = well fitted inhibition curve with a large enough effect; inconclusive = small, poorly fitted or top-dose-only effect; inactive = flat fitted curve, though single readings scatter.
Test: qHTS for Inhibitors of human tyrosyl-DNA phosphodiesterase 1 (TDP1): qHTS in cells in presence of CPT; also: nearly all actives have a fitted effect of over 55% in size
Conditions: chicken DT40 Tdp1-/-;hTDP1 cells + 20 nM CPT, ATP luminescence, 48 h; series mostly up to 46.2 µM; activity change, negative = growth inhibition: at the top concentration
Outline: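 Chicken DT40 Tdp1-/- cells complemented with human TDP1, 400 cells/well, exposed to compounds plus 20 nM camptothecin for at least 48 h at 37 C; viability read as ATP content by CellTiter-Glo luminescence.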
% is scaled to controls: 0 for no effect and ±100 for the full control effect; potency is read from the fitted curve at half-maximal effect.

| SMILES | activity change, negative = growth inhibition [%] | Potency |
| --- | --- | --- |
| CC(C)C[C@H](NC(=O)Nc1cccc(C(F)(F)F)c1)C(=O)O | 1.51 |  |
| Cc1cc(C)cc(N(CCC#N)C(=O)CN2C(=O)NC3(CCCC3)C2=O)c1 | -11.4 |  |
| O=C(NC(=S)NC1CCS(=O)(=O)C1)c1cccc([N+](=O)[O-])c1 (centres undefined) | -1.95 |  |
| CC1=C(C(=O)OCc2ccccc2)C(c2ccco2)n2ncnc2N1 (centres undefined) |  | 23.1 µM (active) |
| CNC(=O)C(=O)N/N=C/c1ccccn1 | -1.38 |  |
| O=C(Cn1nc([N+](=O)[O-])nc1Br)NC1CCCCC1 | -3.93 |  |
| O=C(CSc1n[nH]c(-c2cccnc2)n1)Nc1ccc(Cl)cc1 | -6.52 |  |
| COc1ccccc1OCCn1c(SCC(N)=O)nc2ccccc21 | -2.22 |  |
| CC(C)Cc1nnc(N)s1 | -3.67 |  |
| Cc1noc(C)c1S(=O)(=O)N(C)C[C@H]1OCCCC[C@@H](C)Oc2ccc(NC(=O)CCCN(C)C)cc2C(=O)N([C@H](C)CO)C[C@@H]1C | -18.5 |  |
| CC(=O)N1c2ccc(S(=O)(=O)N3CCC(C(=O)NC4CCCC(C)C4C)CC3)cc2CC1C (centres undefined) | -25.8 |  |
| CSc1nsc(SCC(=O)Nc2cc(C(=O)O)ccc2C)n1 | -9.95 |  |
| O=C(CN1CCN(c2cccc(Cl)c2)CC1)Nc1ccc(S(=O)(=O)N2CCOCC2)cc1 |  | 20.6 µM (active) |
| COc1cc(OC)c(OC)cc1/C=N/Nc1ncnc2c1[nH]c1ccc(C)cc12 | -13.9 |  |
| COc1cc2c(C(=O)O)c(C)n(C)c2c2ccccc12 | -17.2 |  |
| COc1cccc(CNC(=O)c2cc(=O)[nH]c3ccc(S(=O)(=O)N4CCCCC4)cc23)c1 | -21.3 |  |
| CCOc1ccc(CCNC(=O)COC(=O)CCS(=O)(=O)c2ccc(C)cc2)cc1OCC | -9.18 |  |
| Cc1ncoc1C(=O)N1CCCC(C(=O)c2ccc3c4c(cccc24)CC3)C1 (centres undefined) |  | 18.4 µM (active) |
| CCCCN(C)c1nnc(NC(=O)Nc2ccc(Br)c(C)c2)s1 | -27.6 |  |
| O=C(NNc1c2ccccc2nc2ccccc12)c1cc2ccccc2cc1O |  | 23.1 µM (active) |
| NC(=O)c1ncn([C@@H]2O[C@H](CN=C3NS(=O)(=O)c4ccccc43)[C@@H](O)[C@H]2O)n1 | -10.6 |  |
| Cc1ccc(C(=O)Nc2ccccc2F)cc1S(=O)(=O)N1CCOCC1 | -22.7 |  |
| COC(=O)[C@]12CCCCC=C1N(Cc1ccc3c(c1)OCO3)C(=O)[C@H](CC(=O)N1CCOCC1)C2 | 8.29 |  |
| CCOc1ccc(N(CC(=O)Nc2cccc(OC)c2)S(C)(=O)=O)cc1 | -24.5 |  |
| Cc1cccn2c(=O)nc(SCC(=O)NCc3ccccc3Cl)nc12 | -0.21 |  |
| O=C(NC(=S)NC1CCSC1=O)c1ccccc1F (centres undefined) | 5.66 |  |
| Cc1ccc2c(c1)N(CC(=O)N1CCOCC1)C(=O)CO2 | 18.3 |  |

| SMILES | activity change, negative = growth inhibition [%] | Potency |
| --- | --- | --- |
| O=C(CCNS(=O)(=O)c1ccc(Br)cc1)NCC1CCCO1 (centres undefined) | 1.23 |  |
| O=C(CN1CCCCC1)Nc1ccccc1C(=O)NC1CC1 | 13.4 |  |
| CC1=NN(C(=O)CCCc2ccccc2)C(O)(C(F)(F)F)C1 (centres undefined) | 3.77 |  |
| O=S1(=O)CCOC[C@H](CC2CCCCC2)N1Cc1ccc(F)cc1 |  | 2.51 µM (active) |
| C1CC1Cc1noc(CN2CCN(CC3CC3)CC2)n1 | -3.85 |  |
| CC1(C)O[C@H]2CC(=O)OCC23[C@H]2CC[C@@]4(C)[C@H](c5ccoc5)OC(=O)[C@H]5O[C@]54[C@]2(C)C(=O)C[C@@H]13 (some centres undefined) | 4.62 |  |
| CC(=O)NNc1cc(=O)c2c(=O)n(C)c(=O)n(C)c2[nH]1 | -1.94 |  |
| C[C@H]1CN([C@@H](C)CO)C(=O)Cc2cc(NS(C)(=O)=O)ccc2O[C@@H]1CN(C)CC1CC1 | -3.44 |  |
| CCNc1nc(NC(C)C)nc(OCCOC(=O)c2ccccc2)n1 | -18.3 |  |
| CC(C)=NN1C(=O)c2ccccc2NC1(C)C | 33 |  |
| CCc1nc2nc(C)c(NS(=O)(=O)c3ccc4c(c3)CCCC4)c(=O)n2[nH]1 | -0.594 |  |
| COc1ccc(C)cc1N(CC(=O)NC(C)c1ccccc1)S(C)(=O)=O (centres undefined) | 6.36 |  |
| Cc1ccc(C(=O)Nc2ncccc2C)cc1S(=O)(=O)N1CCOCC1 | 0.269 |  |
| O=C(COC(=O)Cc1ccccc1F)NCCc1ccccc1 | 4.14 |  |
| CCCCS(=O)(=O)c1oc(-c2cccs2)nc1S(=O)(=O)c1ccccc1 |  | 0.82 µM (active) |
| CCOC(=O)c1cnc(-n2nc(C)cc2C)nc1-n1nc(C)cc1C | 22.5 |  |
| CCc1nccn1S(=O)(=O)c1cccc([N+](=O)[O-])c1 | 5.21 |  |
| CC1CCCCC1NC(=O)c1cn(C)c2ccc(S(=O)(=O)N3CCOCC3)cc2c1=O (centres undefined) | -3.99 |  |
| Cn1cc(S(=O)(=O)Nc2ccc(Cl)cc2Cl)c(=O)n(C)c1=O |  | 20.6 µM (active) |
| O=C(Cc1csc(Nc2nc(=S)[nH]c3ccccc23)n1)NCCCN1CCN(c2cccc(Cl)c2)CC1 |  | 16.4 µM (active) |
| CCOc1ccc(S(=O)(=O)Nc2nc3cc(OC)ccc3s2)cc1 | -1.24 |  |
| CC1CCCCC1NC(=O)Cn1c(=O)cnc2ccccc21 (centres undefined) | 0.78 |  |
| COC(=O)c1ccc(CN2CCC(CO)(Cc3ccc(OC)cc3)CC2)cc1 | 5.36 |  |
| Cc1cc(C)n(-c2nc(O)cc(=O)[nH]2)n1 | 8.2 |  |
| COc1cccc(NC(=O)N2C3CCCC2CC(NC(C)=O)C3)c1 (centres undefined) | -14 |  |
| Cc1cccc(OCCC(=O)OCc2csc(CC(=O)Nc3ccccc3C)n2)c1 | -16.9 |  |
| Cc1ccccc1C(=O)Nc1ccccc1NC(=O)c1ccccc1C | -8.28 |  |

Reference: PubChem BioAssay AID686979 (National Center for Advancing Translational Sciences (NCATS), 2013)
